Many of the other results were omitted from the sample, so hits are more common in it than they were.
Methyltransferases: Primary Screen for Target Class Profiling of Small Molecule Inhibitors of Methyltransferases. purified enzyme, MTase-Glo SAH luminescence; stronger effect = lower value. calls only at 40 µM. hit rate 3.9% among 25,000. AID 1745853, 2022; call rule not given here
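Each enzyme was reacted with SAM and its substrate, with compounds tested once at 40 uM; SAH formed was read by MTase-Glo luminescence.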
Each line names hits and unclear results; the compound was inactive in the other large screens; ! = not active in a repeat.

C[C@@H]1C[C@@H](O)[C@@]2(CO)C(CO)=CCC[C@@H]2[C@@]12C[C@@H](c1ccoc1)OC2=O	none
Cc1c(Cl)cccc1N1C(=O)c2cc(-c3ccccc3)nn2CC1(C)C(=O)NCc1ccccc1 (configuration not stated)	none
Cc1cccc(CNC(=O)C2(C)Cn3cnc(C(=O)NC4CCCC4)c3C(=O)N2C2CC2)c1 (configuration not stated)	none
Cc1cc2c(cc3n2CC(C)(C(=O)NC2CCCCC2)N(Cc2ccccc2)C3=O)o1 (configuration not stated)	none
C=C1C(=O)O[C@@H]2/C=C(\C)CC/C=C(\C(=O)O[C@@H]3O[C@H](CO)[C@@H](O)[C@H](O)[C@H]3O)CC[C@@H]12	none
CC(=O)OC/C(=C/C(=O)O)CC[C@@H]1C(C=O)=CC[C@@H]2C(C)(C)CCC[C@@]12C	Methyltransferases active
COc1cc2nc(N3CCCCC3)nc(NC3CCN(C)CC3)c2cc1OC	Methyltransferases active!
C=C1C(=O)O[C@@H]2/C=C(/C)CC3C=C(C[C@H](OC(=O)/C(C)=C\C)[C@@H]12)C(=O)O3 (some centres not stated)	none
COc1ccc(CNC(=O)CCn2ccc3cc(S(=O)(=O)N4CCCCC4)ccc32)cc1OC	none
COc1cc2c(NC3CCN(C(C)C)CC3)nc(C3CCCCC3)nc2cc1OCCCN1CCCC1	Methyltransferases active!
Cc1noc(C)c1CCNC(=O)c1cc2n(n1)CC(C)(C(=O)NCc1ccc(F)cc1)N(C)C2=O (configuration not stated)	none
Cc1cc2c(cc1CC(=O)c1sccc1S(=O)(=O)Nc1onc(C)c1Cl)OCO2	Methyltransferases active!
CCCN1C(=O)c2cc3c(OC)ccc(OC)c3n2CC1(C)C(=O)NC1CCCC(C)C1C (configuration not stated)	none
COc1cc(C(C)=O)ccc1O[C@@H]1O[C@H](CO)[C@@H](O)[C@H](O)[C@H]1O	none
Cc1cc(N2C(=O)Cn3cccc3C2C(=O)NC2CCCC2)ccc1Br (configuration not stated)	none
CC1OC(OC2C(OC(=O)[C@]34CCC(C)(C)C[C@H]3C3=CCC5[C@@]6(C)CC[C@H](OC7OC(C(=O)O)C(O)C(O)C7O)C(C)(C)C6CC[C@@]5(C)[C@]3(C)CC4O)OC(CO)C2O)C(O)C(O)C1OC1OCC(O)C(O)C1O (some centres not stated)	Methyltransferases active
COCCn1ncc(N2CCC(C(=O)NCCCN3CCC(N4CCCCC4)CC3)C2)cc1=O (configuration not stated)	none
O=C(NCc1ccc2c(c1)OCO2)c1sc(=S)n2c1[nH]c(=O)c1ccc(Cl)cc12	Methyltransferases active
COc1ccc(OC)c(CCN2C(=O)c3cc4occc4n3CC2(C)C(=O)NC2CCCCCC2)c1 (configuration not stated)	none
CC(C)C1c2cccn2CCN1C(=O)Nc1ccccc1C(F)(F)F (configuration not stated)	none
Cc1ccc(CN2C(=O)c3cc4ccccc4n3CC2(C)C(=O)NCCC(C)C)cc1 (configuration not stated)	none
c1nc(NCC2CCOC2)c2cc(-c3ccc4c(c3)OCO4)ccc2n1 (configuration not stated)	Methyltransferases active
COc1ccccc1CN1C(=O)c2cc(-c3cccs3)nn2CC1(C)C(=O)NC1CCCCCC1 (configuration not stated)	none
CC(C)n1nc(Cc2cccc3ccccc23)c2c(N)ncnc21	Methyltransferases active
COc1cccc(-c2ccc(NC(=O)C3=C(C(=O)O)CCC3)c(F)c2)c1	none
CCC(C(=O)NCc1cccc(OC)c1)n1ccc2cc(S(=O)(=O)N3CCCCC3)ccc21 (configuration not stated)	none
CCOc1ccc(CN2C(=O)c3cc4sccc4n3CC2(C)C(=O)NC2CCC(C)CC2)cc1 (configuration not stated)	none
COc1cc(C[C@@]2(O)CO[C@@H](c3ccc(O[C@@H]4O[C@H](CO)[C@@H](O)[C@H](O)[C@H]4O)c(OC)c3)[C@H]2CO)ccc1O	none
COc1ccc(Br)cc1[C@@H]1Nc2ccc(Cl)cc2[C@@H]2C=CC[C@@H]21	none
COc1ccc(OC)c(S(=O)(=O)N2CCC(n3c(C)cnc3-c3ccncc3)CC2)c1	none

Screening results from PubChem BioAssay.
